Data published in PubChem BioAssay (NCI).
The panel holds about 79,000 compounds, 15% with a hit somewhere; the sample as a whole holds those more often. Activity calls are given as the source filed them. Cut-off read from the data, not from the text of the source: active = growth inhibition above about 70%; inactive = the rest.

Legend:
[1] = NCI Yeast Anticancer Drug Screen. Data for the rad52 strain (AID 147);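 note: 0% = growth of vehicle-treated control cultures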; conditions: S. cerevisiae rad52 mutant growth inhibition, active compounds read high
How it was run: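 The repair-mutant yeast strain was incubated with compounds, then growth was read and inhibition derived relative to vehicle.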

[2] = NCI Yeast Anticancer Drug Screen. Data for the wt1 strain (AID 149);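 note: 0% = growth of vehicle-treated wt1 cultures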; conditions: S. cerevisiae wt1 strain (SPY 50644) growth inhibition, active compounds read high
How it was run: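 wt1 yeast, compound-treated; % growth inhibition vs vehicle control.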

[3] = NCI Yeast Anticancer Drug Screen. Data for the rad50EPP+ strain (AID 151);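 note: 0% = growth of vehicle-treated control cultures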; conditions: S. cerevisiae rad50 mutant strain, active compounds read high
How it was run: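 Vehicle-normalised growth inhibition; rad50EPP+ yeast strain, altered in DNA damage repair, compound-treated.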

[4] = NCI Yeast Anticancer Drug Screen. Data for the rad50 strain (AID 155);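 note: 0% = growth of vehicle-only cultures of the same strain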; conditions: S. cerevisiae rad50 strain growth inhibition, active compounds read high
How it was run: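 Genetically altered yeast (DNA repair pathway); compound treatment; growth inhibition vs vehicle ctrl.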

[5] = NCI Yeast Anticancer Drug Screen. Data for the mec2-1 strain (AID 157); conditions: S. cerevisiae mec2-1 strain, active compounds read high
How it was run: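 Mutant yeast (mec2-1) grown with compound; growth inhibition relative to vehicle control reported.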

[6] = NCI Yeast Anticancer Drug Screen. Data for the rad14 strain (AID 159);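 note: 0% = growth of vehicle-treated control cultures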; conditions: S. cerevisiae rad14 strain growth inhibition, active compounds read high
How it was run: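 Test compounds were applied to a repair-deficient yeast strain. Its growth was then compared with that of cultures given vehicle alone, and inhibition was expressed relative to those controls.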

[7] = NCI Yeast Anticancer Drug Screen. Data for the sgs1 mgt1 strain (AID 161);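 note: 0% = growth of cultures given vehicle only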; conditions: S. cerevisiae sgs1 mgt1 strain, active compounds read high
How it was run: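 Yeast cells carrying a defined DNA-repair defect were exposed to test compounds. Growth inhibition was measured relative to vehicle-treated controls.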

[8] = NCI Yeast Anticancer Drug Screen. Data for the cln2 rad14 strain (AID 165);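 note: 0% = growth equal to vehicle treated cultures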; conditions: S. cerevisiae cln2 rad14 strain, active compounds read high
How it was run: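 Readout is yeast growth inhibition versus vehicle-treated controls, using a strain with cln2 and rad14 alterations exposed to compound.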

[9] = NCI Yeast Anticancer Drug Screen. Data for the bub3 strain (AID 167); conditions: S. cerevisiae bub3 mutant strain, active compounds read high
How it was run: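 Yeast carrying a defined mutation is treated with each compound, and growth is compared with that of vehicle-exposed cells to give inhibition.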

[10] = NCI Yeast Anticancer Drug Screen. Data for the sgs1 strain (AID 173);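 note: 0% = growth of vehicle-only control cultures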; conditions: S. cerevisiae sgs1 mutant, active compounds read high
How it was run: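 Each compound was added to cultures of the altered yeast strain. Growth was recorded, and inhibition was derived by comparison with vehicle controls.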

[11] = NCI Yeast Anticancer Drug Screen. Data for the mlh1 rad18 strain (AID 175); conditions: S. cerevisiae mlh1 rad18 strain growth inhibition, active compounds read high
How it was run: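 Genetically defined yeast (DNA repair-deficient) exposed to compounds; growth inhibition determined relative to vehicle.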

[12] = NCI Yeast Anticancer Drug Screen. Data for the rad18 strain (AID 177); conditions: S. cerevisiae rad18 mutant growth inhibition, active compounds read high
How it was run: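 Vehicle-treated cultures served as the baseline for scoring compound-induced growth inhibition in DNA-repair-mutant yeast.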

[13] = NCI Yeast Anticancer Drug Screen. Data for the CLN2oe strain (AID 163);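 note: 0% = growth of vehicle-only control cultures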; conditions: S. cerevisiae CLN2oe strain, active compounds read high
How it was run: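 Compounds are applied to yeast harbouring a defined cell-cycle control change; reduced growth compared with vehicle-treated controls gives the value.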

[14] = NCI Yeast Anticancer Drug Screen. Data for the wt2 strain (AID 169);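 note: 0% = growth of vehicle-treated yeast cultures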; conditions: S. cerevisiae wt2 strain growth inhibition, active compounds read high
How it was run: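 Against vehicle-treated controls, the growth of yeast exposed to each compound was compared, and the inhibition was recorded.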

[15] = NCI Yeast Anticancer Drug Screen. Data for the mlh1 strain (AID 171);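 note: 0% = growth of vehicle-treated control cultures of the same strain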; conditions: S. cerevisiae mlh1 strain growth inhibition, active compounds read high
How it was run: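 Measured: yeast growth. Reference: vehicle-treated controls. Organism: strain with a defined alteration affecting DNA damage repair or cell cycle control, treated with compound.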

[16] = at 5.0 µM (retest, dose inferred, filed as 0.5)
[17] = at 50.0 µM (retest, dose inferred, filed as 5.0)

Measured: growth inhibition

Oc1ccc(C=Nc2ccccc2O)cc1
inactive: [1]; at 1.2 µM 34% | [1]; at 3.7 µM 52% | [1]; at 11.0 µM 56% | [2]; at 1.2 µM 28% | [2]; at 3.7 µM 28% | [2]; at 11.0 µM 25% | [2]; at 33.0 µM 27% | [2]; at 100.0 µM 39% | [3]; at 1.2 µM 35% | [3]; at 3.7 µM 68% | [4]; at 1.2 µM 68% | [4]; [16] 13% | [5]; at 1.2 µM 23% | [5]; at 3.7 µM 29% | [5]; [16] 26% | [5]; at 11.0 µM 33% | [5]; at 33.0 µM 44% | [5]; [17] 14% | [5]; at 50.0 µM 23% | [5]; at 100.0 µM 65% | [6]; at 1.2 µM 17% | [6]; at 3.7 µM 16% | [6]; at 11.0 µM 20% | [6]; at 33.0 µM 25% | [6]; at 100.0 µM 38% | [7]; [16] 15% | [7]; [17] 42% | [7]; at 50.0 µM 28.8% | [8]; [16] 11% | [8]; [17] 31% | [8]; at 50.0 µM 1.55% | [9]; [16] 55% | [10]; at 1.2 µM 32% | [10]; at 3.7 µM 36% | [10]; at 11.0 µM 37% | [10]; at 33.0 µM 51% | [10]; at 100.0 µM 67% | [11]; [16] 48% | [12]; at 1.2 µM 61%
active: [1]; at 33.0 µM 75% | [1]; at 100.0 µM 88% | [3]; at 11.0 µM 90% | [3]; at 33.0 µM 90% | [3]; at 100.0 µM 94% | [4]; at 3.7 µM 85% | [4]; at 11.0 µM 81% | [4]; at 33.0 µM 84% | [4]; [17] 80% | [4]; at 50.0 µM 78.8% | [4]; at 100.0 µM 90% | [9]; at 1.2 µM 75% | [9]; at 3.7 µM 82% | [9]; at 11.0 µM 81% | [9]; at 33.0 µM 83% | [9]; [17] 86% | [9]; at 50.0 µM 80.3% | [9]; at 100.0 µM 92% | [11]; [17] 86% | [11]; at 50.0 µM 70% | [12]; at 3.7 µM 78% | [12]; at 11.0 µM 76% | [12]; at 33.0 µM 75% | [12]; at 100.0 µM 85%

O=[N+]([O-])c1cccc2nc3ccccc3c(NCCc3cccc[n+]3[O-])c12
inactive: [1]; at 1.2 µM 15% | [1]; at 3.7 µM 47% | [2]; at 1.2 µM 0% | [2]; at 3.7 µM 1% | [2]; at 11.0 µM 11% | [2]; at 33.0 µM 27% | [4]; at 1.2 µM 10% | [4]; at 3.7 µM 30% | [4]; at 11.0 µM 68% | [5]; at 1.2 µM 2% | [5]; at 3.7 µM 18% | [5]; [16] 25% | [5]; at 11.0 µM 62% | [6]; at 1.2 µM 12% | [6]; at 3.7 µM 37% | [13]; at 1.2 µM -11% | [13]; at 3.7 µM -12% | [13]; at 11.0 µM 6% | [13]; at 33.0 µM 35% | [9]; at 1.2 µM -12% | [9]; at 3.7 µM -13% | [9]; [16] 3% | [9]; at 11.0 µM -11% | [9]; at 33.0 µM 17% | [9]; at 50.0 µM 53.2% | [9]; at 100.0 µM 65% | [14]; at 1.2 µM 1% | [14]; at 3.7 µM 3% | [14]; at 11.0 µM 14% | [14]; at 33.0 µM 35% | [15]; at 1.2 µM 0% | [15]; at 3.7 µM 3% | [15]; at 11.0 µM 20% | [15]; at 33.0 µM 50% | [10]; at 1.2 µM 43%
active: [1]; at 11.0 µM 81% | [1]; at 33.0 µM 92% | [1]; at 100.0 µM 97% | [2]; at 100.0 µM 70% | [4]; [16] 70% | [4]; at 33.0 µM 88% | [4]; [17] 96% | [4]; at 50.0 µM 87.5% | [4]; at 100.0 µM 94% | [5]; at 33.0 µM 95% | [5]; [17] 98% | [5]; at 50.0 µM 83.2% | [5]; at 100.0 µM 98% | [6]; at 11.0 µM 89% | [6]; at 33.0 µM 97% | [6]; at 100.0 µM 99% | [7]; [16] 91% | [7]; [17] 97% | [7]; at 50.0 µM 91.8% | [13]; at 100.0 µM 86% | [8]; [16] 85% | [8]; [17] 99% | [8]; at 50.0 µM 95.2% | [9]; [17] 83% | [14]; at 100.0 µM 79% | [15]; at 100.0 µM 89% | [10]; at 3.7 µM 75% | [10]; at 11.0 µM 89% | [10]; at 33.0 µM 93% | [10]; at 100.0 µM 96% | [11]; [16] 88% | [11]; [17] 98% | [11]; at 50.0 µM 93.8% | [12]; at 1.2 µM 92% | [12]; at 3.7 µM 94% | [12]; at 11.0 µM 94% | [12]; at 33.0 µM 96% | [12]; at 100.0 µM 96%
